Hits are enriched below; roughly 18% of the tested compounds scored in any of these assays.
TDP1 cell noCPT – qHTS for Inhibitors of human tyrosyl-DNA phosphodiesterase 1 (TDP1): qHTS in cells in absence of CPT. Potency, µM (highest dose often 46.2 µM), for the others: at the highest dose activity change, negative = growth inhibition, hits mostly inhibitors. AID 686978, 2013. DT40 Tdp1-/- hTDP1 cells, no CPT, ATP luminescence, 48 h. 420,000 compounds, 15% hits; also: potency is read from the fitted curve at half-maximal effect; nearly all actives have a fitted effect of over 55% in size
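Chicken DT40 Tdp1-/- cells stably complemented with human TDP1 were seeded at 400 cells/well with DMSO in place of 20 nM camptothecin. After compound pinning, cells grew at least 48 hr at 37 °C; viability read by CellTiter-Glo luminescence.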
IL1B secr inh – blocks inflammasome-driven IL-1 beta release; AID 743279; 360,000 compounds, 4.7% hits; THP-1 LPS/ATP IL-1B secretion, AlphaLISA, 16 h; active compounds read low; activity change, % at 57.5 µM; in the data active = activity change below about -50%; inconclusive = mostly about -30% to -49%
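THP-1 cells pretreated 1 hr with compounds (up to 57.5 uM final), then stimulated with LPS (250 ng/mL final) plus ATP (1.25 mM final); secreted IL-1B measured by AlphaLISA after 16 hr, decreased signal indicating inhibition.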
CtBP-E1A blk – blocks the CtBP interaction with E1A; AlphaScreen GST-E1A/His-CtBP binding, 1536-well; active compounds read low; activity change, % (test concentration not listed); 340,000 compounds, 0.49% hits; AID 651724; in the data active = activity change below about -65%; inconclusive = mostly about -30% to -63%
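In 5 uL wells, 23 nL compound meets equimolar GST-E1A and His-CtBP (5X stock 125 nM each) for 2 h, 37 °C. Beads (5X, 50 ug/mL) then 1 h, 37 °C, dark.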
Six1-Eya2 inh – inhibitors of human Six1/Eya2 interaction | Q15475+O00167 | AlphaScreen GST-Six1/His-Eya2 binding, biochemical; active compounds read low | activity change, % (concentration not given with the values) | 360,000 compounds, 0.56% hits; in the data active = activity change below about -65%; inconclusive = mostly about -30% to -63%
Target sequence (O00167 whole entry, looked up): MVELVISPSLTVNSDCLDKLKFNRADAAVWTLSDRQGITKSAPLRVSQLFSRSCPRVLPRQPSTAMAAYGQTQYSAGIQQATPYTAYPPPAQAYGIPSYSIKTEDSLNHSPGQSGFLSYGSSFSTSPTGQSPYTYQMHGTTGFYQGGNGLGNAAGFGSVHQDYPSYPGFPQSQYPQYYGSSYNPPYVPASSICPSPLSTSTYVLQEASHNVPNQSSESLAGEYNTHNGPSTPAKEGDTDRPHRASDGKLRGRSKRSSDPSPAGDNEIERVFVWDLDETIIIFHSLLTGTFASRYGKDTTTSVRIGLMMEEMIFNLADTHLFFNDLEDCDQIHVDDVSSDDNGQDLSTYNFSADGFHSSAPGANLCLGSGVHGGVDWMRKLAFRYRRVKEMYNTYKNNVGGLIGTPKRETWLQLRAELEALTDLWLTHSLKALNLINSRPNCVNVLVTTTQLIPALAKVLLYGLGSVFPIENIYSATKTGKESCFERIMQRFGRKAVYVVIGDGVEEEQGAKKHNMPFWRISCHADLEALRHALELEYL
Target sequence (Q15475 whole entry, looked up): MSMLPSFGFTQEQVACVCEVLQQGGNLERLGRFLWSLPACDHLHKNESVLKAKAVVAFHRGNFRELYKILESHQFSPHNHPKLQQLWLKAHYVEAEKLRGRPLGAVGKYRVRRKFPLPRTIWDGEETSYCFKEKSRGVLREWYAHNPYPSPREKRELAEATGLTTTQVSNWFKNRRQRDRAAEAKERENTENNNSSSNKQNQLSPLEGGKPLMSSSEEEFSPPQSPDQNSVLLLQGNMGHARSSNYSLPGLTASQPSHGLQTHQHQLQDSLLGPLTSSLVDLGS
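AlphaScreen with GST-Six1 and His-Eya2 (5X mix: 250 nM and 500 nM), glutathione donor and nickel acceptor beads; buffer 50 mM Tris pH 8.0, 300 mM NaCl, 1 mM TCEP; 1 h at 37 C in the dark.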
DT40 TDP1 CPT – DT40-hTDP1 cell growth loss with CPT; Potency, µM (doses to about 46.2 µM), inactives show top-dose activity change, negative = growth inhibition, usual class: inhibitors; chicken DT40 Tdp1-/-;hTDP1 cells + 20 nM CPT, ATP luminescence, 48 h; 420,000 compounds, 12% hits; also: potency is read from the fitted curve at half-maximal effect; nearly all actives have a fitted effect of over 55% in size
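Cell growth measured by CellTiter-Glo luminescence after a minimum 48 h, 37 C compound exposure with 20 nM CPT in Tdp1-knockout DT40 cells stably expressing hTDP1, seeded 400/well; qHTS titration format.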
TDP1 inh – blocks human tyrosyl-DNA phosphodiesterase 1; recombinant TDP1, AlphaScreen DNA substrate cleavage; Potency, µM (top dose mostly 130 µM), without a hit: top-dose activity change, negative = inhibition, actives largely listed as inhibitors; Q9NUW8; 350,000 compounds, 0.28% hits; also: potency is read from the fitted curve at half-maximal effect; nearly all actives have a fitted effect of over 40% in size
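Tdp1 1 nM final; 15 min RT w/ cpd; substrate 15 nM, 5 min; beads 10 ug/ml, 10 min; AlphaScreen read. Neg ctrl: no enzyme.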
* marks the source's active call; other numbers are inactive results; [ ] = dose if it differs, or a comment. Unless noted, calls follow the shape of the dose curve; as a rule, active = well fitted curve in the direction sought with a large enough effect; inconclusive = small, poorly fitted or top-dose-only effect, or another doubt; inactive = no such curve, though single readings can be large; an effect the other way counts as inactive or inconclusive. % is scaled to controls: 0 for no effect and ±100 for the full control effect.

For O=C(O)CCn1c(-c2ccccc2)cc2ccccc21 the results were TDP1 cell noCPT 2.7%, IL1B secr inh 21.1, CtBP-E1A blk -10.0, Six1-Eya2 inh 8.8, DT40 TDP1 CPT 7.0% and TDP1 inh 0.0%.
Screening CCN1/C(=C/c2ccc3cc(C)ccc3[n+]2CC)Sc2cc(C)ccc21 returned TDP1 cell noCPT 0.013µM*, IL1B secr inh -106.7*, CtBP-E1A blk -0.2, Six1-Eya2 inh -17.7, DT40 TDP1 CPT 0.291µM* and TDP1 inh 1.6%.
For Cc1nc(SCC(=O)NCCc2ccccc2)nc(C)c1C the results were TDP1 cell noCPT inconclusive, IL1B secr inh 28.6, CtBP-E1A blk 1.3, Six1-Eya2 inh 6.2, DT40 TDP1 CPT -5.8% and TDP1 inh 3.8%.
`NC(=O)c1ccsc1NC(=O)COC(=O)Cc1cccc2ccccc12` gave TDP1 cell noCPT 10.3µM*, IL1B secr inh 2.7, CtBP-E1A blk -1.4, Six1-Eya2 inh -2.5, DT40 TDP1 CPT 9.2µM* and TDP1 inh 3.6%.
`O=C(/C=C/c1ccco1)Oc1cccc2cccnc12` gave TDP1 cell noCPT inconclusive, IL1B secr inh -94.4*, CtBP-E1A blk -0.2, Six1-Eya2 inh -79.3*, DT40 TDP1 CPT inconclusive and TDP1 inh -8.2%.
For COc1ccc(NS(=O)(=O)c2ccc(S(=O)(=O)N3CCCC3)cc2)cc1 the results were TDP1 cell noCPT 20.6µM*, IL1B secr inh 4.6, CtBP-E1A blk -10.7, Six1-Eya2 inh 8.3, DT40 TDP1 CPT inconclusive and TDP1 inh 4.0%.
`COc1cccc(CN2CCC2(C)C(=O)Nc2ccc(Cl)c(Cl)c2)c1F` (centres undefined) gave TDP1 cell noCPT inconclusive, IL1B secr inh -2.8, CtBP-E1A blk 9.1, Six1-Eya2 inh 6.0 and DT40 TDP1 CPT 20.6µM*.
For COc1ccccc1/C=C1/SC(=S)N(C(C)C(=O)NC2C=CS(=O)(=O)C2)C1=O (centres undefined) the results were TDP1 cell noCPT inconclusive, IL1B secr inh inconclusive, Six1-Eya2 inh -12.6, DT40 TDP1 CPT inconclusive and TDP1 inh 10.1%.
For O=S(=O)(Nc1cccc2cn[nH]c12)c1ccc(F)cc1 the results were TDP1 cell noCPT inconclusive, IL1B secr inh 26.3, CtBP-E1A blk 1.0, Six1-Eya2 inh 4.2, DT40 TDP1 CPT inconclusive and TDP1 inh -2.3%.
`COc1ccc(NC(=O)CCc2nnc3ccc(N4CCN(c5cccc(OC)c5)CC4)nn23)cc1` gave TDP1 cell noCPT 14.6µM*, IL1B secr inh -1.2, Six1-Eya2 inh -7.9 and DT40 TDP1 CPT inconclusive.
NOCC(=O)O was read as TDP1 cell noCPT 12.6%, IL1B secr inh 44.9, CtBP-E1A blk 3.4, Six1-Eya2 inh 1.9, DT40 TDP1 CPT 0.8% and TDP1 inh 6.6%[56.1 µM].
Screening COc1ccc(-c2cc(C(F)F)n3ncc(C(=O)N4CCc5ccccc5C4)c3n2)cc1 returned TDP1 cell noCPT inconclusive, IL1B secr inh inconclusive, CtBP-E1A blk 25.0, Six1-Eya2 inh 27.6, DT40 TDP1 CPT inconclusive and TDP1 inh 2.8%.
For Cc1ccc(C(=O)N/N=C/C=C/c2ccccc2)cc1 the results were TDP1 cell noCPT -9.0%, IL1B secr inh -21.3, CtBP-E1A blk 0.0, Six1-Eya2 inh -17.7, DT40 TDP1 CPT -4.7% and TDP1 inh -0.6%.
Screening O=C(Nc1sc2c(c1C(=O)NCc1ccccc1)CCCC2)c1cc(=O)c2ccccc2o1 returned TDP1 cell noCPT inconclusive, DT40 TDP1 CPT -1.0% and TDP1 inh 2.5%.

Source: PubChem BioAssay (National Center for Advancing Translational Sciences (NCATS))
